{"source": "PubChem BioAssay (NCI)", "note": "Compounds without any hit were thinned out: in the full panel of roughly 83,000, 20% have a hit.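 Testing used 96-well plates and a 48-hour single-concentration exposure. Example: -40 means 40% of the starting cells died.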 A number with no mark means an inactive call. The source made the active and inactive calls. Rule for the calls: active = growth percent below 10; inactive = the rest.", "data": [{"test_system": "NCI-H322M lung", "assay": "NCI-60 one-dose screen, 48 h (100 = growth as untreated, 0 = no growth, -100 = all killed)", "conditions": "10 µM unless noted", "values": [{"smiles": "Clc1cccc(Cl)c1Nc1ccc2nnc(-c3ccncc3)n2n1", "growth": "88.5%"}, {"smiles": "CC(C)(C)[Si](C)(C)OC1[C@@H](CNC(=O)NC(=O)CCl)O[C@@H](n2cnc3c(N)ncnc32)[C@H]1O[Si](C)(C)C(C)(C)C", "note": "(some centres undefined)", "growth": "111%"}, {"smiles": "CC(=O)Nc1ccc(Sc2ccc([N+](=O)[O-])o2)cc1", "growth": "98.3%"}, {"smiles": "CC(C)(C)[Si](C)(C)OC1[C@@H](COC(=O)NC(=O)CCl)O[C@@H](n2cnc3c(N)ncnc32)[C@H]1O[Si](C)(C)C(C)(C)C", "note": "(some centres undefined)", "growth": "113%"}, {"smiles": "COc1ncnc2c1ncn2C/C(Br)=C(\\Br)CCl", "growth": "78.9%"}, {"smiles": "O=C1c2ccccc2C(=O)c2c(Nc3ccc(CCO)cc3)ccc(O)c21", "growth": "68.5%"}, {"smiles": "COc1ccccc1CNCCCCCCCCCCCCN1C(=O)c2ccc3c4c(ccc(c24)C1=O)C(=O)N(CCCCCCCCCCCCNCc1ccccc1OC)C3=O", "growth": "111%"}, {"smiles": "CC(=O)c1cc(C)c(OC(=O)c2ccccc2)c(C)c1", "growth": "119%"}, {"smiles": "COC(=O)/C=C1/CCC2C3CCC4=CC(=O)C(Br)CC4(C)C3C(=O)CC12C", "note": "(centres undefined)", "growth": "115%"}, {"smiles": "O=c1[nH]c(-c2ccccn2)nc2sc3c(c12)CCCCCC3", "growth": "46.8%"}, {"smiles": "CC(C)OC1=C(Cl)C(=O)c2ccccc2C1=O", "growth": "95%"}, {"smiles": "CCCCCn1c(=N)n(CC(O)COc2cccc(C)c2)c2ccccc21", "note": "(centres undefined)", "growth": "14%"}, {"smiles": "CC1SC(c2cccc(Oc3ccccc3)c2)N(CCc2cccs2)C1=O", "note": "(centres undefined)", "growth": "4.21% (active)"}, {"smiles": "CC(C)(C)[Si](C)(C)OC1[C@@H](COC(N)=O)O[C@@H](n2cnc3c(N)ncnc32)[C@H]1O[Si](C)(C)C(C)(C)C", "note": "(some centres undefined)", "growth": "114%"}, {"smiles": "COc1ccc(-c2csc3c2-n2cccc2C3=O)cc1O", "growth": "17.5%"}, {"smiles": "O=c1[nH]c(-c2ccncc2)nc2sc3c(c12)CCCCCC3", "growth": "59.4%"}, {"smiles": "COc1ccc(-n2c(SCc3cc(OC)c(OC)c(OC)c3)nc3ccc(C)cc3c2=O)c(OC)c1", "growth": "28%"}, {"smiles": "O=C1NC(=O)C(CSc2ccccc2)(c2ccccc2)N1", "note": "(centres undefined)", "growth": "86.5%"}, {"smiles": "Fc1ccccc1Nc1ccc2nnc(-c3ccncc3)n2n1", "growth": "104%"}, {"smiles": "CC(C)(C)[Si](C)(C)OC1[C@@H](O[Si](C)(C)C(C)(C)C)[C@@H](CNC(=O)NC(=O)C(F)(F)F)O[C@H]1n1cnc2c(NC(=O)Nc3ccccc3)ncnc21", "note": "(some centres undefined)", "growth": "97.6%"}, {"smiles": "Cc1ccc(N=c2nc3sc4c(C)ccc(C)c4n3c(N)c2C#N)cc1", "growth": "113%"}, {"smiles": "COCCOC1=C(Cl)C(=O)c2ccccc2C1=O", "growth": "95.6%"}, {"smiles": "CCOC(=O)C1=C(C)N2C(=NC3=C(CCCC/C3=C\\c3ccccc3)C2c2ccccc2)S1", "note": "(centres undefined)", "growth": "92%"}, {"smiles": "CCN1CCN(C(=S)SCC(=O)Nc2nc3ccc(OC)cc3s2)CC1", "growth": "92.3%"}, {"smiles": "Oc1ccccc1/C=N/Nc1nc2ccccc2s1", "growth": "63.1%"}, {"smiles": "CC(=O)Nc1ccccc1-c1n[nH]c(=O)[nH]c1=O", "growth": "105%"}, {"smiles": "Oc1ccc2ccccc2c1C1NN=C(c2ccccc2)S1", "note": "(centres undefined)", "growth": "29.2%"}, {"smiles": "O=c1c2c(=NCCN3CCCC3)cc3c(=O)n(CCCN4CCOCC4)c(=O)c4ccc(c(O)n1CCCN1CCOCC1)c2c4-3", "growth": "-10.8% (active)"}, {"smiles": "COc1ccccc1-n1c(SCc2cc(OC)c(OC)c(OC)c2)nc2ccc(Cl)cc2c1=O", "growth": "55.1%"}, {"smiles": "Nc1c(Br)cc(Br)cc1-c1n[nH]c(=O)[nH]c1=O", "growth": "109%"}, {"smiles": "O=C1C(OCCOc2ccccc2)=C(OCCOc2ccccc2)C(=O)c2ccccc21", "growth": "60.3%"}, {"smiles": "O=c1nc(NO)[nH]c(=O)n1Cc1ccccc1", "growth": "120%"}, {"smiles": "COc1ccc(-c2nc3sc(C)nn3c2-c2nc3cc(C)c(C)cc3[nH]2)cc1", "growth": "99.4%"}, {"smiles": "Cc1ccc2nc(NC(=O)CSC(=S)N3CCN(C)CC3)sc2c1", "growth": "106%"}, {"smiles": "CC[Si](CC)(CC)OC1[C@@H](O[Si](CC)(CC)CC)[C@@H](CNC(=O)NC)O[C@H]1n1cnc2c(NC(=O)Nc3ccccc3)ncnc21", "note": "(some centres undefined)", "growth": "96.3%"}, {"smiles": "COc1ccc(C2SC(C)C(=O)N2CCc2cccs2)cc1OC", "note": "(centres undefined)", "growth": "91.7%"}, {"smiles": "Cc1cc(=O)[nH]n1-c1cc(Cl)ccc1N", "growth": "112%"}, {"smiles": "c1ccc2cc(Cn3c(-c4ccc5ccccc5c4)[n+](Cc4ccc5ccccc5c4)c4ccccc43)ccc2c1", "growth": "-7.14% (active)"}, {"smiles": "COc1cc2nc(SCc3cc(OC)c(OC)c(OC)c3)n(-c3ccccc3OC)c(=O)c2cc1OC", "growth": "85.1%"}]}]}
